What all share (settings): concentration: 1 μM, replicates: in singlicate; n = 1
The test system of test [1] is T1, RSK2(Kin.Dom.1-N-terminal).
T1 construct: gene RPS6KA3

Test [2] concerns T2, RSK2(Kin.Dom.2-C-terminal).
T2 construct: gene RPS6KA3

The subject of test [3] is T3, RSK3(Kin.Dom.1-N-terminal).
T3 construct: gene RPS6KA2

The subject of test [4] is T4, RSK3(Kin.Dom.2-C-terminal).
T4 construct: gene RPS6KA2

The test system of test [5] is T5, RSK4(Kin.Dom.1-N-terminal).
T5 construct: gene RPS6KA6

In test [6] the test system is T6, RSK4(Kin.Dom.2-C-terminal).
T6 construct: gene RPS6KA6

The test system of test [7] is S6K1.
In test [8] the test system is SBK1.
Test [9] relates to SGK2.
Test [10] has as its system SGK3.
In test [11] the test system is SGK.
The subject of test [12] is SIK2.
Test [13] concerns SIK.
Test [14] deals with SLK.
Test [15] has as its system T7, SNARK.
T7 construct: gene NUAK2

Test [16] relates to SNRK.
Test [17] concerns SRC.
The test system of test [18] is SRMS.
Test [19] has as its system SRPK1.
The test system of test [20] is SRPK2.
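Note: KINOMEscan kinase panel screen.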

Regarding `Cn1cc(-c2ccc3c(c2)CCN3C(=O)Cc2ccccc2Cl)c2c(N)ncnc21` [GSK2608885], the “%Inh” value in test [1] came out at 0%; in test [2], 23%; in test [3] it was 87%; in [4] it was 12%; in test [5], 0%; in [6], 18%. The “%Inh” value turned out to be 14% in test [7]; 25% in test [8]; 0% in test [9]; 3% in test [10]; 0% in test [11]; 52% in test [12]. Moreover, the “%Inh” value in test [13] is given as 96.4%; in [14], 99.2%; in test [15], 89%; in [16] it was 0%; in [17], 99.1%; in test [18] it was 98.4%. In addition, the “%Inh” value in test [19] is 56%; in [20] it was 0%.
In the case of `Cc1ccc(C(=O)NCC(N)=O)cc1-n1c(C)cc(OCc2ccc(F)cc2F)c(Br)c1=O`, the “%Inh” value is 0% in [1]; 0% in test [2]; 22% in [3]; 9% in test [4]; 0% in test [5]; 29% in test [6]. Moreover, the “%Inh” value in test [7] is reported as 3%; in test [8], 0%; in [9], 0%; in test [10], 0%; in [11], 0%; in test [12], 0%. The “%Inh” value in test [13] is 6%; in [14], 24%; in [15], 0%; in test [16] it was 15%; in [17], 16%; in test [18], 0%. Moreover, the “%Inh” value in test [19] and in test [20] was 0% in each case.
Take `O=c1cc(N2CCOCC2)nc2n(Cc3cccc(C(F)(F)F)c3)ccn12` [GSK2297543]: the “%Inh” value in test [1] was determined as 16%; in test [2], 6%; in test [3] it was 0%; in test [4] it was 6%; in test [5] it was 0%; in test [6], 13%. The “%Inh” value in test [7] was determined as 0%; in test [8], 37%; in test [9] it was 0%; in test [10], 5%; in [11] it was 0%; in test [12], 0%. Moreover, the “%Inh” value in [13] was determined as 0%; in test [14], 18%; in test [15] it was 0%; in [16], 0%; in test [17] it was 0%; in test [18], 0%. Moreover, the entries for the “%Inh” value in test [19] and in [20] were 24% and 0%, respectively.
Turning to `O=C(NCCCN1CCOCC1)c1cccc(Nc2nccc(Nc3ccc(Oc4ccccc4)cc3)n2)c1` [GW663929], the “%Inh” value in test [1] is on record as 0%; in test [2], 11%; in test [3] it was 7%; in [4] it was 10%; in [5] it was 0%; in test [6] it was 20%. In addition, the “%Inh” value worked out at 0% in test [7]; 1% in [8]; 12% in [9]; 19% in [10]; 1% in [11]; 12% in [12]. Moreover, the “%Inh” value in test [13] worked out at 68%; in test [14], 8%; in test [15], 22%; in test [16] it was 0%; in test [17] it was 81%; in test [18] it was 97.5%. The “%Inh” value in test [19] is recorded as 25%; in [20] it was 19%.
Regarding `O=C(NOCC1CC1)c1ccc(F)c(F)c1Nc1ccc(I)cc1Cl`, the “%Inh” value in [1], in test [2], in test [3], in test [4], in test [5] and in test [6] was 0% in each case. Besides, the “%Inh” value in [7], in [8], in [9], in test [10], in test [11] and in test [12] was 0% in each case. Besides, the “%Inh” value in [13] worked out at 1%; in test [14], 0%; in test [15], 0%; in test [16], 0%; in test [17], 0%; in [18] it was 0%. Also, the “%Inh” value in test [19] and in test [20] was 0% in each case.
For the compound `CN1c2ccc(NCc3ccc(F)cc3)cc2-c2c(cnn2C)S1(=O)=O`, the “%Inh” value in test [1] is reported as 23%; in test [2], 31%; in test [3], 10%; in test [4] it was 22%; in [5] it was 0%; in test [6], 98.7%. Also, the “%Inh” value in test [7] was 10%; in [8], 0%; in test [9] it was 18%; in test [10], 4%; in test [11], 5%; in test [12] it was 11%. Also, the “%Inh” value is on record as 0% in test [13]; 0% in [14]; 0% in test [15]; 0% in [16]; 3% in [17]; 0% in test [18]. For the same compound, the “%Inh” value in test [19] and in [20] was 0% in each case.
Take `Cc1cccc(Cn2ccn3c(=O)cc(N4CCOCC4)nc23)c1` [GSK2297542]: the “%Inh” value came out at 11% in [1]; 33% in [2]; 19% in test [3]; 44% in test [4]; 0% in [5]; 42% in test [6]. Also, the “%Inh” value in [7] is recorded as 6%; in [8], 26%; in [9], 1%; in [10], 0%; in test [11], 0%; in test [12], 0%. For the same compound, the “%Inh” value is 3% in test [13]; 22% in test [14]; 3% in test [15]; 0% in test [16]; 24% in test [17]; 11% in test [18]. The “%Inh” value in test [19] is given as 11%; in test [20], 0%.
In the case of `O=C1NC(=O)C(N2CCc3ccccc32)=C1c1cccc(Cl)c1` [SB-408010], the “%Inh” value in [1] turned out to be 0%; in test [2] it was 0%; in [3] it was 10%; in test [4], 21%; in test [5], 35%; in test [6], 11%. The “%Inh” value turned out to be 0% in [7]; 5% in test [8]; 0% in test [9]; 0% in [10]; 0% in [11]; 0% in test [12]. Besides, the “%Inh” value in test [13] amounted to 12%; in test [14] it was 26%; in test [15], 2%; in [16], 0%; in test [17], 10%; in test [18], 0%. Further, the “%Inh” value in test [19] is listed as 14%; in test [20] it was 9%.
`Cl.Oc1cccc(Nc2ccnc3cc(-c4ccncc4)ccc23)c1` [GW494601]: the “%Inh” value in test [1] is given as 12%; in test [2], 23%; in test [3] it was 0%; in [4], 0%; in [5], 0%; in [6], 29%. The “%Inh” value in test [7] was found to be 0%; in test [8], 34%; in test [9], 0%; in [10], 3%; in test [11], 12%; in [12], 69%. The “%Inh” value is 72% in [13]; 11% in [14]; 12% in test [15]; 0% in test [16]; 100% in [17]; 0% in test [18]. Moreover, the “%Inh” value in [19] is recorded as 46%; in [20], 0%.
Turning to `c1ccc(-c2cc(-c3c[nH]nc3-c3ccccn3)ccn2)cc1` [GW576604], the “%Inh” value was found to be 0% in test [1]; 0% in test [2]; 0% in test [3]; 4% in test [4]; 0% in test [5]; 8% in test [6]. In addition, the “%Inh” value in test [7], in test [8], in test [9], in test [10], in test [11] and in test [12] was 0% throughout. In addition, the “%Inh” value in [13], in test [14], in test [15], in test [16], in [17] and in test [18] was 0% throughout. The “%Inh” value in test [19] was found to be 24%; in test [20], 9%.

(Values after paper PMC5540273 (PLoS ONE, 2017).)
